# Measurements published in PubChem BioAssay (Tox21).
# Inconclusive results are not listed. Entries that show only a call come without a potency. Active and inactive are the calls of the source. Calls follow the shape of the full dose curve.
# Assay: qHTS assay to identify small molecule agonists of the hypoxia (HIF-1) signaling pathway - cell viability counter screen (AID 1224844); also: nearly all actives have a fitted effect of over 50% in size
# Conditions: HRE-bla ME-180 viability, CellTiter-Glo luminescence, 17 h; series mostly up to 76.8 µM
# In short: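 In this counter screen, HRE-bla ME-180 cell viability after 17 hrs of compound exposure at 37C was read by CellTiter-Glo luminescence, multiplexed with the beta-lactamase reporter measurement.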
# Potency is read from the fitted curve at half-maximal effect.
row,SMILES,Potency
1,CCC(C)COC(C)=O (stereo not given),inactive
2,CN(C)CCC=C1c2ccccc2C=Cc2ccccc21,inactive
3,C1COC1,inactive
4,O=Cc1c2ccccc2c(Cl)c2ccccc12,inactive
5,CC(C)(O)c1ccc(CNC(=O)c2cccnc2Oc2ccc3nonc3c2)cc1,inactive
6,COc1ccccc1Oc1c(NS(=O)(=O)c2ccc(C(C)(C)C)cc2)nc(-c2ncccn2)nc1OCCO,inactive
7,C=COCC(C)C,inactive
8,C[C@@H]1CN(CCCn2c3ccccc3c3ccccc32)C[C@H](C)N1,21.3 µM (active)
9,C[C@]1(Cn2ccnn2)[C@H](C(=O)O)N2C(=O)C[C@H]2S1(=O)=O,inactive
10,Cc1cc(C)cc(N)c1,inactive
11,CC1CC(OC(=O)C(O)c2ccccc2)CC(C)(C)N1C (stereo not given),inactive
12,O=C(O)c1cccc(-c2noc(-c3ccccc3F)n2)c1,inactive
13,CCCCN(CCCC)C(C(N)=O)c1ccc(OC)cc1 (stereo not given),inactive
14,CC1=C(CC=O)C(C)(C)CCC1,inactive
15,COC(=O)C1=C(C)NC(C)=C(C(=O)O[C@@H]2CCCN(Cc3ccccc3)C2)[C@@H]1c1cccc([N+](=O)[O-])c1,inactive
16,CC(C)=CCC/C(C)=C/CC/C(C)=C/CCC(=O)OC/C=C(\C)CCC=C(C)C,inactive
17,CC[N+](CC)(CCNC(=O)C(=O)NCC[N+](CC)(CC)Cc1ccccc1Cl)Cc1ccccc1Cl,inactive
18,Cc1cscn1,inactive
19,CC(C)c1nc(CN(C)C(=O)N[C@H](C(=O)N[C@@H](Cc2ccccc2)C[C@H](O)[C@H](Cc2ccccc2)NC(=O)OCc2cncs2)C(C)C)cs1,9.52 µM (active)
20,CN1C(=O)OC(C)(C)C1=O,inactive

row,SMILES,Potency
1,CC(C)C(O)(c1ccc(OC(F)(F)F)cc1)c1cncnc1 (stereo not given),inactive
2,Cc1cccc(N(C)C(=S)Oc2ccc3c(c2)CCC3)c1,inactive
3,NC1[C@H]2CN(c3nc4c(cc3F)c(=O)c(C(=O)O)cn4-c3ccc(F)cc3F)C[C@@H]12 (stereo not given in full),inactive
4,CCCCCCCCCCCCCCN(CCO)CCO,49 µM (active)
5,O=C(O)CCc1nc(-c2ccccc2)c(-c2ccccc2)o1,inactive
6,CC=C(Cl)Cl,inactive
7,CN1C(=O)N(c2ccccc2Br)Cc2cnc(Nc3ccc4c(c3)OCC(CO)O4)nc21 (stereo not given),inactive
8,CCCCC(CC)COP(=O)(O)O (stereo not given),12.5 µM (active)
9,C1C[C@@H]2[C@H]3CC[C@H](C3)[C@@H]2C1,inactive
10,CCOc1ccc(Cc2nccc3cc(OCC)c(OCC)cc23)cc1OCC,inactive
11,CC/C=C1/OC(=O)c2ccccc21,inactive
12,CNC(=O)c1cnn(-c2nc(N)c3ncn([C@@H]4O[C@H](CO)[C@@H](O)[C@H]4O)c3n2)c1,inactive
13,COc1cc(C(=O)NCCCCCC(=O)O)cc(OC)c1OC,inactive
14,CN1CCCN=C1COC(=O)C(O)(c1ccccc1)C1CCCCC1 (stereo not given),inactive
15,CCCCCC[C@@H](O)C/C=C\CCCCCCCC(=O)O,inactive
16,COc1ncnc(NS(=O)(=O)c2ccc(N)cc2)c1OC,inactive
17,CCOC(=O)c1ccc(OCCN2C[C@H](O)[C@@H](O)[C@H](O)[C@H]2CO)cc1,inactive
18,Nc1nnc(-c2ccc([N+](=O)[O-])o2)o1,inactive
19,CC(CCC(=O)O)C(=O)O (stereo not given),inactive
20,COc1cc(Nc2c(C#N)cnc3cc(OCCCN4CCN(C)CC4)c(OC)cc23)c(Cl)cc1Cl,inactive
